The values that follow come from PubChem BioAssay (NCATS).

For one assay, the system named is JEG-3. Kind of assay: Primary qHTS to identify gynecologic anti-cancer compounds using libraries of approved drugs and bioactive compounds (AID 1345084). Note: nearly all actives have a fitted effect of over 55% in size. Note: potency is the fitted concentration of half-maximal effect. The following applies: Gynecologic cancer cell panel viability, ATPlite luminescence, 48 h; series mostly up to 57.5 µM. The procedure, abridged: (§1)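 ATP-based viability (ATPlite), 1,000 cells/well, 16 h pre-incubation, 48 h compound at 37 C, 5% CO2, 15 min RT before read.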
(Quantitative high-throughput screening tests each substance at several concentrations.)

The test system of another assay is OV90. The description is as above. The following applies: Gynecologic cancer cell panel viability, ATPlite luminescence, 48 h; series mostly up to 57.5 µM. The procedure, abridged:
as §1
On the technique in general: In ATP-based viability assays light output follows the ATP content of the culture.

Another assay relates to PA-1. Described as above. The following applies: Gynecologic cancer cell panel viability, ATPlite luminescence, 48 h; series mostly up to 57.5 µM. The procedure, abridged: as §1
For a further assay, the system named is SKOV3. Described as above. The following applies: Gynecologic cancer cell panel viability, ATPlite luminescence, 48 h; series mostly up to 57.5 µM. The procedure, abridged:
as §1

The subject of another assay is Tov-21-G. The assay is described as above. The following applies: Gynecologic cancer cell panel viability, ATPlite luminescence, 48 h; series mostly up to 57.5 µM. A digest of the protocol:
as §1

In a further assay the test system is Tov112D. The assay is described as above. The following applies: Gynecologic cancer cell panel viability, ATPlite luminescence, 48 h; series mostly up to 57.5 µM. A digest of the protocol:
as §1

The nature of assay [1]: Drug repurposing screens with cells derived from glioblastoma tumor samples (AID 1345199). For activity, negative = cell killing: % is set by controls: 0 for no effect and ±100 for the full control effect. Note: nearly all actives have a fitted effect of over 40% in size. Note: potency is the fitted concentration of half-maximal effect. The following applies: GBM patient neurospheres viability, ATP luminescence, 48 h. The procedure, abridged: (§2)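 Primary testing used CD133+ neurospheres from four GBM patients, seven concentrations, 48 h exposure and ATP-based viability; confirmation added three slower-growing patient lines.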

The next assay deals with astro. The assay is described as above. The following applies: viability, ATP luminescence, 48 h; series mostly up to 45.9 µM. A digest of the protocol: as §2
Assay [2] in a line: qHTS assay to identify inhibitors of the type 1 interferon - major histocompatibility complex class I in skeletal muscle: Counter screen cell viability and HiBit confirmation (AID 1347412). Note: % is set by controls: 0 for no effect and ±100 for the full control effect; nearly all actives have a fitted effect of over 60% in size. The following applies: iHSKM muscle cells + IFN-b, HiBiT or CellTiter-Glo, 24 h; Potency: HiBiT unless noted; Viability, at 45.9 µM (top of the series). A digest of the protocol:
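Duplicate plates, pinned identically: one read for HiBiT-tagged endogenous HLA-B luminescence, the other for ATP-content viability via CellTiter Glo. Cells were genome-engineered human myoblasts given 4 ng/ml IFN-b; compounds 12-pt, 1:3 from 46 uM final; 24 hr exposure.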

A short description of assay [3]: qHTS assay for small molecule activators of the human pregnane X receptor (PXR) signaling pathway (AID 720659; call rule not given here; note: 0% is about no effect). The following applies: DPX-2 HepG2 CYP3A4-luciferase, 24 h; series mostly up to 92.3 µM.
Assay [4] has as its target Nuclear receptor subfamily 1 group I member 2 (Rattus norvegicus) (UniProt Q9R1A7). Kind of assay: qHTS assay for small molecule activators of the rat pregnane X receptor (rPXR) signaling pathway (AID 651751; call rule not given here; note: 0% is about no effect). The following applies: rPXR reporter cells, luciferase (One-Glo), 24 h.
[5] abbreviates: at 20 µM (top of the series), tumour line C.
The mark [6] stands for this setting: at 21.2 µM (top of the series), tumour line B.
Setting [7] is: at 21.2 µM (top of the series), tumour line D.
The mark [8] stands for this setting: at 45.9 µM (top of the series), tumour line B.
Setting [9] is: at 45.9 µM (top of the series), tumour line D.
The mark [10] stands for this setting: at 46.1 µM (top of the series), tumour line C.
Where [11] appears, read: at 46 µM (top of the series), tumour line A.

“And” between values parts separate entries of the source, which are not always exact repeats. Equal values may be shown once. Inconclusive results are not listed. The source holds several records for some structures; these can differ, active in one and inactive in another. The source made the active and inactive calls. Unless noted, calls come from the whole dose curve; as a rule, active = well fitted curve in the direction sought with a large enough effect; inconclusive = small, poorly fitted or top-dose-only effect, or another doubt; inactive = no such curve, though single readings can be large; an effect the other way counts as inactive or inconclusive.

Sequence of Nuclear receptor subfamily 1 group I member 2 (Rattus norvegicus) (Q9R1A7 whole entry, looked up): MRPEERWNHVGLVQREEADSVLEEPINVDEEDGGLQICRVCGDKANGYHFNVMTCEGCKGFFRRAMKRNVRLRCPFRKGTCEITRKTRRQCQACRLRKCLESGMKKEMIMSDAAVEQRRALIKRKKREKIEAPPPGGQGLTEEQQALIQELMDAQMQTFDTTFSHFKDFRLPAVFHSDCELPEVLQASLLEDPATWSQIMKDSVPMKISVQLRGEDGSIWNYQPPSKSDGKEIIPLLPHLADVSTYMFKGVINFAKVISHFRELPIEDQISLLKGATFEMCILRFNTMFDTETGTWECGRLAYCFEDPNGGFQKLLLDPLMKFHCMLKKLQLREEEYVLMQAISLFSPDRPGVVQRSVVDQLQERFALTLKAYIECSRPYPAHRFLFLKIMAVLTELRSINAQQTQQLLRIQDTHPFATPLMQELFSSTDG

With `COc1c2occc2c(OC)c2c(=O)cc(C)oc12`, the Potency entry in the assay on JEG-3, with OV90, with PA-1, in the assay with SKOV3, in the assay with Tov-21-G and in the assay on Tov112D was “inactive” in each case. For the same compound, the Potency result with astro was “inactive”. In addition, the activity, negative = cell killing in assay [1] (setting [5]) is -11.9% (inactive); in assay [1] (setting [6]) it was -15.3% (inactive); in assay [1] (setting [7]) it was -6.87% (inactive).

For the compound `C[C@@H]1C[C@H]2[C@@H]3CCC4=CC(=O)C=C[C@]4(C)[C@@]3(F)[C@@H](O)C[C@]2(C)[C@H]1C(=O)CO`, the Potency entry in the assay with JEG-3, in the assay with OV90, in the assay on PA-1, in the assay on SKOV3, in the assay on Tov-21-G and in the assay with Tov112D was “inactive” each time. Moreover, in the assay on astro, the Potency result is “inactive”. The activity, negative = cell killing in assay [1] (setting [8]) is -17.3% (inactive); in assay [1] (setting [9]), -7.25% (inactive); in [1] (setting [10]) it was 1.19% (inactive).

With `C[C@]12CCC(=O)C=C1CC[C@H]1[C@@H]3CC[C@](O)(C(=O)CO)[C@@]3(C)C[C@H](O)[C@@]12F`, the Potency entry in the assay with JEG-3, in the assay on OV90, in the assay with PA-1, in the assay on SKOV3, in the assay on Tov-21-G and in the assay on Tov112D was “inactive” in each case. Moreover, the Potency result (with astro; in assay [2]) was “inactive” each time. Also, the activity, negative = cell killing in assay [1] (setting [8]) is -5.55% (inactive) and -2.43% (inactive); in assay [1] (setting [9]), -21.3% (inactive) and -14.3% (inactive); in assay [1] (setting [11]), -18.5% (inactive) and -26.2% (inactive); in [1] (setting [10]), -25.3% (inactive) and 1.15% (inactive).

As for `COc1ccc(CN2CCN(C(c3ccc(F)cc3)c3ccc(F)cc3)CC2)c(OC)c1OC`, the Potency entry in the assay on JEG-3, in the assay on OV90, in the assay on PA-1, in the assay with SKOV3, in the assay with Tov-21-G and with Tov112D was “inactive” each time. Besides, the activity, negative = cell killing in assay [1] (setting [10]) is -24.3% (inactive). Further, the Potency in [1] (tumour line A) was 3.16 µM (active); in [1] (tumour line D), 11.2 µM (active); with astro, 35.5 µM (active).

Regarding `C[C@H]1C[C@H]2[C@@H]3CCC4=CC(=O)C=C[C@]4(C)[C@@]3(Cl)[C@@H](O)C[C@]2(C)[C@@]1(O)C(=O)CO`, the Potency result in the assay on JEG-3, in the assay with OV90, with PA-1, with SKOV3, with Tov-21-G and in the assay with Tov112D was “inactive” throughout. In addition, the Potency result (in the assay with astro; in [2]) was “inactive” each time. Also, the activity, negative = cell killing is -17% (inactive) in [1] (setting [8]), -11.6% (inactive) in [1] (setting [9]), -29.5% (inactive) in [1] (setting [11]) and -24.3% (inactive) in assay [1] (setting [10]). Also, the compound was called inactive in [3].

On to `CC(=O)OCC(=O)[C@@]12N=C(C)O[C@@H]1C[C@H]1[C@@H]3CCC4=CC(=O)C=C[C@]4(C)[C@H]3[C@@H](O)C[C@@]12C`, for which the Potency entry with JEG-3, in the assay with OV90, with PA-1, in the assay on SKOV3, in the assay with Tov-21-G and in the assay with Tov112D was “inactive” throughout. In addition, the Potency entry (in the assay on astro; in [2]) was “inactive” in each case. Further, the activity, negative = cell killing is -9.58% (inactive) in assay [1] (setting [8]), -6.5% (inactive) in assay [1] (setting [9]), -6.46% (inactive) in assay [1] (setting [11]) and -22.2% (inactive) in assay [1] (setting [10]).

As for `COc1cc(N)c(Cl)cc1C(=O)NC1CCN(CCCOc2ccc(F)cc2)CC1OC` (stereo not given), the Potency result in the assay on JEG-3, in the assay with PA-1, with SKOV3, in the assay on Tov-21-G, with Tov112D and in the assay with astro was “inactive” throughout. Further, the Potency in the assay with OV90 was 25.1 µM (active); in [1] (tumour line A), 5.62 µM (active). For the same compound, the activity, negative = cell killing in [1] (setting [5]) is -1.31% (inactive); in [1] (setting [6]), -11.4% (inactive).

For the compound `CC(=O)OCC(=O)[C@@]1(O)CC[C@H]2[C@@H]3CCC4=CC(=O)C=C[C@]4(C)[C@H]3[C@@H](O)C[C@@]21C`, the Potency entry in the assay with JEG-3, in the assay on OV90, in the assay with PA-1, with SKOV3, in the assay on Tov-21-G and in the assay with Tov112D was “inactive” each time. Moreover, the Potency result (with astro; in [2]) was “inactive” in each case. In addition, the activity, negative = cell killing in [1] (setting [8]) was -3.24% (inactive); in assay [1] (setting [9]), -10.4% (inactive); in assay [1] (setting [11]) it was -4.22% (inactive); in [1] (setting [10]), 5.52% (inactive).

As to `CN(C)CCCOc1nn(Cc2ccccc2)c2ccccc12`, the Potency result in the assay on JEG-3, in the assay with Tov112D and in the assay with astro was “inactive” in each case. Besides, the Potency with OV90 is 14.1 µM (active) and inactive; in the assay on PA-1 it was 31.6 µM (active) and inactive; in the assay with SKOV3, 22.4 µM (active) and inactive; in the assay with Tov-21-G, 31.6 µM (active) and inactive; in assay [1] (tumour line A) it was 1.58 µM (active); in assay [1] (tumour line D), 7.08 µM (active). Also, in assay [1] (setting [5]), the activity, negative = cell killing is -16.8% (inactive).

`Nc1ccc(C(=O)O)cc1`: the Potency entry in the assay with JEG-3, in the assay with OV90, in the assay with PA-1, in the assay with SKOV3, in the assay on Tov-21-G and with Tov112D was “inactive” in each case. In the assay on astro, the Potency entry is “inactive”. The activity, negative = cell killing in assay [1] (setting [8]) is -6.59% (inactive); in assay [1] (setting [9]) it was -1.8% (inactive); in assay [1] (setting [11]) it was -31.3% (inactive); in [1] (setting [10]), -10.3% (inactive). The max response in assay [4] is -6.06% (inactive). Moreover, in [3], the compound was called inactive.

Turning to `O=C(COc1ccc(Cl)cc1)N1CCN(Cc2ccc3c(c2)OCO3)CC1`, the Potency result in the assay on JEG-3, with OV90, in the assay with PA-1, in the assay on SKOV3, in the assay on Tov-21-G and with Tov112D was “inactive” each time. Besides, in the assay on astro, the Potency entry is “inactive”. Besides, the activity, negative = cell killing was -2.59% (inactive) in assay [1] (setting [8]) and -28.6% (inactive) in [1] (setting [9]). Moreover, in assay [1] (tumour line A), the Potency is 20 µM (active).

On to `C=C1C[C@H]2[C@@H]3C=C(C)C4=CC(=O)CC[C@]4(C)[C@H]3CC[C@]2(C)[C@@]1(OC(C)=O)C(C)=O`, for which the Potency entry with JEG-3, in the assay with OV90, in the assay with PA-1, with SKOV3, in the assay on Tov-21-G and in the assay with Tov112D was “inactive” each time. Also, in the assay on astro, the Potency result was “inactive”. Moreover, the figures for the activity, negative = cell killing in [1] (setting [8]), in assay [1] (setting [9]) and in assay [1] (setting [10]) were -28.2% (inactive), -24.4% (inactive) and -11.9% (inactive), respectively.

For the compound `CCCC(=O)Nc1ccc(OCC(O)CNC(C)C)c(C(C)=O)c1` (stereo not given), the Potency result in the assay on JEG-3, in the assay with OV90, with PA-1, in the assay with SKOV3, with Tov-21-G and in the assay with Tov112D was “inactive” in each case. Also, the Potency result in the assay on astro was “inactive”. For the same compound, the activity, negative = cell killing in assay [1] (setting [5]) is -9.42% (inactive); in assay [1] (setting [6]), -3.87% (inactive); in assay [1] (setting [7]), 11% (inactive).

In the case of `O=C(O)CCCCC(=O)O`, the Potency result in the assay with JEG-3, with OV90, in the assay on PA-1, in the assay with SKOV3, in the assay with Tov-21-G and in the assay on Tov112D was “inactive” throughout. The Potency result in the assay on astro was “inactive”. Also, the activity, negative = cell killing in assay [1] (setting [8]) is 11.6% (inactive); in assay [1] (setting [9]), -7.89% (inactive); in [1] (setting [11]), -0.455% (inactive); in assay [1] (setting [10]) it was 0.572% (inactive). In assay [4], the max response is -0.0429% (inactive). In [3], the result was inactive.
